Source: PubChem BioAssay (National Center for Advancing Translational Sciences (NCATS))
PI4K2A block – qHTS for small molecular inhibitors of PI4K2A; Phosphatidylinositol 4-kinase type 2-alpha (Homo sapiens), Q9BTU6; purified PI4K2A, ADP-Glo luminescence, 1 h; hits give low values; activity change, negative = inhibition, % at 76.9 µM; 420,000 compounds, 0.13% hits; in the data active means activity change below about -50%; inconclusive means mostly about -30% to -49%;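 further: -100% = wells without enzyme as full effect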
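In this quantitative HTS, ADP production by PI4K2A was quantified luminescently after 1 h at ambient temperature; 100 microM adenosine served as plate-quality control.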
APE1 inh – qHTS Assay for Inhibitors of the Human Apurinic/apyrimidinic Endonuclease 1 (APE1). DNA repair nuclease/redox regulator APEX1 (Homo sapiens), P27695. recombinant APE1, TAMRA/BHQ-2 abasic DNA cleavage fluorescence. Potency, µM (doses to about 65.8 µM), without a hit: at the top dose activity change, negative = inhibition, usual class: inhibitors. 350,000 compounds, 0.35% hits;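 further: potency means the concentration at half of the fitted maximal effect; plate controls were vehicle for no effect and reference inhibitor for full effect; nearly all actives have a fitted effect of over 55% in size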
Target sequence (P27695 whole entry, looked up): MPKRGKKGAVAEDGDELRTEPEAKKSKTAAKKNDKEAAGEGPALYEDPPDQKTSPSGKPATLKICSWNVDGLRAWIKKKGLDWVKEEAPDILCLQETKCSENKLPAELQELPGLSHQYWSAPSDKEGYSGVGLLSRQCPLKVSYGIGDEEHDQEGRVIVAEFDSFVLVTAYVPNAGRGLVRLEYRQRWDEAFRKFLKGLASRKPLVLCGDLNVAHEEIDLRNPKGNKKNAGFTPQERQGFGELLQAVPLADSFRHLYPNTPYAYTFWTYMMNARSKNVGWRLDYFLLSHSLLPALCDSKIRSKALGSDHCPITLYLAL
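Quantitative HTS: incision of a TAMRA/BHQ-2 double-stranded substrate bearing a tetrahydrofuran abasic site by 0.75 nM APE1 raises fluorescence. Substrate 50 nM final, added after 15 min compound preincubation at room temperature; progress as third-minus-first kinetic read difference.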
FEN1 inhibitor – qHTS Assay for the Inhibitors of Human Flap endonuclease 1 (FEN1); Potency, µM (top dose mostly 114 µM), without a hit: at the highest dose activity change, negative = inhibition, actives largely listed as inhibitors; Recombinant FEN1 flap cleavage, fluorescence, 15 min; 390,000 compounds, 0.35% hits; P39748; further: potency means the concentration at half of the fitted maximal effect; on the % scale 0 is the no-effect control and ±100 the full control effect; nearly all actives have a fitted effect of over 65% in size
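Steps: FEN1 (10 nM) dispensed; compound added by pin tool; 15 min at room temperature; substrate added to 50 nM final; reads at 0 min and 15 min; data normalized and fitted (four-parameter Hill).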
TDP1 inh – qHTS Assay for Inhibitors of Tyrosyl-DNA Phosphodiesterase (TDP1) | Potency, µM (doses to about 130 µM), for inactives: at the highest dose activity change, negative = inhibition, most hits filed as inhibitors | Tyrosyl-DNA phosphodiesterase 1 (Homo sapiens), Q9NUW8 | 350,000 compounds, 0.28% hits | recombinant TDP1, AlphaScreen DNA substrate cleavage; further: potency means the concentration at half of the fitted maximal effect; on the % scale 0 is the no-effect control and ±100 the full control effect; nearly all actives have a fitted effect of over 40% in size
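E. coli-derived human Tdp1, 1 nM final. Cpd preinc 15 min RT; substrate 15 nM final, 5 min RT; AS bead mix 10 ug/ml final, 10 min RT. Signal loss = tyrosine-FITC cleavage. No-enzyme wells = max signal.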
Tb PFK inh-1 – qHTS Assay to Find Inhibitors of T. brucei phosphofructokinase; T. brucei PFK, ADP-Glo luminescence; AID 485367, 2010; Potency, µM (series often up to 57.5 µM), without a hit: top-dose activity, negative = inhibition, most hits filed as inhibitors; ATP-dependent 6-phosphofructokinase (Trypanosoma brucei brucei), O15648; 330,000 compounds, 0.17% hits;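 further: potency means the concentration at half of the fitted maximal effect; 0% = uninhibited 1x PFK enzyme wells and -100% = no-enzyme wells; nearly all actives have a fitted effect of over 60% in size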
Target sequence (O15648 whole entry, looked up): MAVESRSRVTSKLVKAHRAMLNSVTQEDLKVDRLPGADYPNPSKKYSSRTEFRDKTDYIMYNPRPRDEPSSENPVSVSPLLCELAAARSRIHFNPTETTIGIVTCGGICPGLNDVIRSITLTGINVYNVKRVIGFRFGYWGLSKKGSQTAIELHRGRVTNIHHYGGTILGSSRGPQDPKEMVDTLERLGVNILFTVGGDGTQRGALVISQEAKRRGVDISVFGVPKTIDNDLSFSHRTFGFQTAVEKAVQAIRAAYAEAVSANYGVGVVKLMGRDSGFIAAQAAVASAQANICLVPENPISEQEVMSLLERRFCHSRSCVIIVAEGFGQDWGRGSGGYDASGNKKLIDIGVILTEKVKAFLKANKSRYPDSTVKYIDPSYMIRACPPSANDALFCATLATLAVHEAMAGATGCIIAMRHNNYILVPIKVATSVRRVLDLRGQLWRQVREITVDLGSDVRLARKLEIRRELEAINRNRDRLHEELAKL
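In TEA buffer at pH 8.0 with 5 mM MgCl2, enzyme (1.25 nM) converted F6P (0.5 mM) and ATP (0.1 mM) for 45 min at room temperature. ADP product was read by luciferase luminescence.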
PGK inhibitor – qHTS Assay to Find Inhibitors of Phosphoglycerate Kinase. Phosphoglycerate kinase, glycosomal (Trypanosoma brucei brucei), P07378. PGK/GAPDH coupled, Kinase-Glo luminescence, 60 min. 380,000 compounds, 0.043% hits. Potency, µM (titrated, usually from 57.5 µM), inactives show top-dose activity change, negative = inhibition, actives largely listed as inhibitors; further: potency means the concentration at half of the fitted maximal effect; on the % scale 0 is the no-effect control and ±100 the full control effect; nearly all actives have a fitted effect of over 60% in size
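Luminescent ATP detection (Kinase-Glo Plus) follows a 60-minute room-temperature incubation, with wells lacking PGK as controls. Buffer: 100 mM TEA (pH 7.6), 5 mM MgCl2, 0.01% Tween-20. Coupling enzyme GAPDH (100 nM final) supplies unstable 1,3-BPG in-well.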
Tb PFK KinaseGlo – Tb PFK orthogonal confirmatory assay using ATP depletion (Kinase-Glo Plus) as an alternative measure of Tb PFK activity: Hit Validation; Potency, µM (highest dose often 57.5 µM), for inactives: at the top dose inhibition; shares compounds with Tb PFK inh-1; Tb PFK enzyme, ATP depletion, Kinase-Glo Plus luminescence; 1,100 compounds, 47% hits; calls by dose curve; further: potency means the concentration at half of the fitted maximal effect; nearly all actives have a fitted effect of over 60% in size
Tb PFK inh-2 – Inhibitors of T. brucei phosphofructokinase: Hit Validation | shares compounds with Tb PFK inh-1 | purified T. brucei PFK, ADP-Glo luminescence, 45 min | Potency, µM (doses to about 57.5 µM), for the others: at the highest dose activity change, negative = inhibition, usual class: inhibitors | 1,100 compounds, 41% hits;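 further: potency means the concentration at half of the fitted maximal effect; plate controls were full PFK enzyme control for no effect and no enzyme control for full effect; nearly all actives have a fitted effect of over 60% in size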
Starred values were filed as active, the others as inactive; i = inactive; ? = inconclusive; . = no result given; [ ] = another dose, or the depositor's remark. This is a sample that favours compounds with a hit; in the whole collection about 0.8% have one here. Unless noted, the call rests on the fitted dose curve; in most records, active means well fitted curve in the direction sought with a large enough effect; inconclusive means small, poorly fitted or top-dose-only effect, or another doubt; inactive means no such curve, though single readings can be large; an effect the other way counts as inactive or inconclusive.

SMILES | PI4K2A block | APE1 inh | FEN1 inhibitor | TDP1 inh | Tb PFK inh-1 | PGK inhibitor | Tb PFK KinaseGlo | Tb PFK inh-2
COc1ccc2cc1Oc1ccc(cc1)CC1c3cc(c(OC)cc3CCN1C)Oc1c(OC)c(OC)cc3c1C(C2)N(C)CC3 (configuration not stated) | . | 2% | . | 15%[56.1 µM] | . | . | . | .
C=C1CC[C@H](O)C/C1=C/C=C1\CCC[C@]2(C)[C@H]1CC[C@H]2[C@@H](C)CCCC(C)C | . | -1%[21 µM] | . | 17%[21 µM] | . | . | . | .
N[C@@H](Cc1ccc(Oc2cc(I)c(O)c(I)c2)c(I)c1)C(=O)O | -15 | . | . | . | . | . | . | .
Cc1ccc(NC(=O)C2=C(c3ccccc3)S(=O)(=O)CCS2(=O)=O)cc1 | ? | -4% | 1% | 3% | ? | -7% | -25% | ?
NS(=O)(=O)c1cccc(NC(=O)Cc2ccc(Cl)c(Cl)c2)c1 | 1 | 0% | -5% | -1% | 6µM* | -3% | 3µM* | 11µM*
COc1ccc(NC(=O)Cc2ccc(Cl)c(Cl)c2)cn1 | 4 | ? | 18% | -2% | 12µM* | -1% | 6µM* | 13µM*
Nc1ccc([N+](=O)[O-])cc1N | . | 2% | . | 15% | . | . | . | .
C/C(=N\NC(=O)c1cc(O)cc(O)c1)c1ccc(NC(=O)Cc2ccccc2)cc1 | -7 | 1.3µM* | 50µM* | 1.8µM* | ? | 7.9µM* | ? | ?
CCOP(=S)(OCC)Oc1ncn(-c2ccccc2)n1 | . | -2% | . | -4% | . | . | . | .
O=[N+]([O-])/N=C1\NCCN1Cc1ccc(Cl)nc1 | 2 | -2% | . | . | . | . | . | .
Cc1ccc(S(=O)(=O)Oc2ccccc2C=C2C(=O)N(C)C(=O)N(C)C2=O)cc1 | -4 | -7% | 0% | -5% | 10% | -1% | . | .
CC1=C(C(=O)Nc2ccccc2C(F)(F)F)C(c2ccc(C)s2)NC(=S)N1 (configuration not stated) | 0 | 5% | 9% | 3% | ? | 5% | 5% | 4%
Nc1ccccc1Sc1nc2ccccc2[nH]1 | -2 | 7% | -8% | 8% | ? | -5% | 17µM* | ?
NNC(=O)c1ccc(Cl)cc1 | 2 | 13% | 6% | 5% | -4% | -10% | . | .
COc1cccc(C(=O)NNC(=O)Cc2ccc([N+](=O)[O-])cc2)c1 | -2 | 1% | -2% | 1% | ? | -1% | ? | ?
Cn1c(-c2ccccc2)c(P(=S)(c2ccccc2)c2ccccc2)c2ccccc21 | . | . | . | 0% | . | . | . | .
Cc1cccc(N2C(=O)NC(=O)/C(=C\c3cccn3-c3ccc(Cl)cc3)C2=O)c1 | -50* | 0% | 17% | 0% | 14% | -3% | . | .
Cc1ccc(NS(=O)(=O)c2cc(NC(=O)c3ccc4c(c3)NC(=O)CS4)ccc2C)c(C)c1 | -3 | -5% | -9% | 5% | 21µM* | i | 15µM* | 24µM*
N#Cc1c(F)cccc1NCc1cccnc1 | 2 | 4% | 7% | . | ? | 9% | ? | -9%
Nc1ccn(Cc2cccc(Cl)c2)n1 | -6 | -5% | -1% | 4% | 27µM* | 8% | 19µM* | ?
Nc1nc(SCc2ccc(Cl)c(Cl)c2)n[nH]1 | -1 | 3% | 0% | -3% | 13µM* | -8% | 9.5µM* | 13µM*
[O-][Cl+]O | . | 0% | . | 6% | . | . | . | .
COc1ccc(/C=N\NC(=O)C2COc3ccccc3O2)cc1O (configuration not stated) | -4 | 13% | -8% | 8% | 13µM* | i | 8.5µM* | 12µM*
CN(C)CCc1c[nH]c2cccc(OP(=O)(O)O)c12 | i | . | . | . | . | . | . | .
Nn1c(SCC(=O)Nc2cccnc2Cl)nnc1-c1ccccc1 | -1 | -10% | -3% | 2% | ? | -1% | 9.5µM* | 11µM*
SMILES | PI4K2A block | APE1 inh | FEN1 inhibitor | TDP1 inh | Tb PFK inh-1 | PGK inhibitor | Tb PFK KinaseGlo | Tb PFK inh-2
C[C@H]1CC[C@]2(NC1)O[C@H]1C[C@H]3[C@@H]4CC[C@H]5C[C@@H](O)CC[C@]5(C)[C@H]4CC[C@]3(C)[C@H]1[C@@H]2C | . | -4% | . | . | . | . | . | .
Cc1ccc(NC(=S)NCCc2cnc[nH]2)cc1C | 4 | -1% | -6% | 3% | -11% | -4% | . | .
c1ccc(CN2CCC3(CCc4ccccc43)CC2)cc1 | . | ? | . | 12% | . | . | . | .
Cc1ccc(N)cc1N | 2 | -3% | -7% | 2% | -6% | 2% | . | .
CC1=CC[C@@H]2[C@@H](C1)c1c(O)cc(CC#CCCCNS(C)(=O)=O)cc1OC2(C)C | . | -11% | . | 6% | . | . | . | .
Nc1nc(=S)c2ncn(C3CCCC3)c2[nH]1 | -6 | 1% | -6% | -3% | ? | -5% | ? | ?
Cc1c(C(=O)Nc2nc(-c3ccccn3)cs2)oc2ccccc12 | -10 | -17% | -27% | -2% | ? | 0% | 19µM* | 30µM*
C=C(C)CCl | . | -4% | . | 18% | . | . | . | .
CCCCCCCCCCCCC/C=C/[C@@H](O)[C@@H](N)COP(=O)([O-])OCC[N+](C)(C)C | . | -5% | . | -2% | . | . | . | .
COc1ccccc1N1CCN(C(=O)CCC(=O)Nc2nnc(CC(C)C)s2)CC1 | 12 | 54% | -7% | 5% | 0% | 0% | . | .
NC(=S)NNc1ccc(Cl)c(Cl)c1 | 0 | 4% | 9% | 9% | 19µM* | i | 4.8µM* | 12µM*
O=C(NCc1ccc(C(=O)N2CCC3(CC2)OCCO3)cc1)c1cccc(Br)c1 | -6 | -7% | -9% | 4% | 0% | 8% | . | .
O=[N+]([O-])c1ccc(Cl)c([N+](=O)[O-])c1 | 16 | 4% | -27% | . | -19% | 0% | . | .
